Drawing on PubChem BioAssay (EPA / NIEHS), this text covers AC50 and outcome for 6 compounds.

“And” between values parts separate entries of the source, which are not always exact repeats. Identical values can stand only once. Some compounds were tested as several samples or in several runs, with calls that do not always agree. The source made the active and inactive calls. Rule for the calls: active = hit-call score of the fitted dose curve at least 0.9, where 1 is the maximum; inactive = score below 0.9.

A short description of assay [1]: BSK_CASM3C_SRB: Viability Assessment in the BioMAP Diversity Plus: CASM3C Assay (AID 2283050).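 Note: cells exposed to compound for 24 h.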 Conditions: primary human coronary artery smooth muscle cells.
Read-out in assay [2]: Thrombomodulin, THBD (gene 7056)
Briefly: BSK_CASM3C_Thrombomodulin: BioMAP Diversity Plus: CASM3C Assay for Thrombomodulin Biomarker Activity (AID 2283051).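 Note: thrombomodulin protein level measured by ELISA 24 h after dosing.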 Conditions: primary human coronary artery smooth muscle cells; actives raise or lower the signal.

Read-out in assay [3]: Tissue Factor, F3 (gene 2152)
Briefly: BSK_CASM3C_TissueFactor: BioMAP Diversity Plus: CASM3C Assay for Tissue Factor Biomarker Activity (AID 2283052).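 Note: cell surface tissue factor protein level read by ELISA.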 Conditions: primary human coronary artery smooth muscle cells; actives raise or lower the signal.

Read-out in assay [4]: Interferon-gamma inducible Protein 10 (IP10), CXCL10 (gene 3627)
Briefly: BSK_hDFCGF_IP10: BioMAP Diversity Plus: hDFCGF Assay for Interferon-gamma inducible Protein 10 (IP10) Biomarker Activity (AID 2283053). Conditions: primary human foreskin fibroblasts; actives raise or lower the signal. The procedure, abridged: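 Primary human foreskin fibroblasts exposed to chemicals for 24 h. IP-10 measured by ELISA; changes fitted bidirectionally against DMSO baseline.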

Read-out in assay [5]: Urokinase-type plasminogen activator receptor (uPAR), PLAUR (gene 5329)
Briefly: BSK_CASM3C_uPAR: BioMAP Diversity Plus: CASM3C Assay for Urokinase-type plasminogen activator receptor (uPAR) Biomarker Activity (AID 2283054).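 Note: cell-surface uPAR protein level quantified by ELISA.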 The following applies: primary human coronary artery smooth muscle cells; actives raise or lower the signal.

Read-out in assay [6]: Vascular cell adhesion molecule 1 (VCAM1), VCAM1 (gene 7412)
Briefly: BSK_CASM3C_VCAM1: BioMAP Diversity Plus: CASM3C Assay for Vascular cell adhesion molecule 1 (VCAM1) Biomarker Activity (AID 2283055).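 Note: VCAM-1 protein level quantified by ELISA on the cells.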 The following applies: primary human coronary artery smooth muscle cells; actives raise or lower the signal.

Read-out in assay [7]: Collagen III, COL3A1 (gene 1281)
Briefly: BSK_hDFCGF_CollagenIII: BioMAP Diversity Plus: hDFCGF Assay for Collagen III Biomarker Activity (AID 2283056). Conditions: primary human foreskin fibroblasts; actives raise or lower the signal. In outline:
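ELISA readout of Collagen III in human dermal (foreskin) fibroblasts, taken 24 h post-treatment. Gain or loss relative to DMSO vehicle fitted in both directions.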

Read-out in assay [8]: Epidermal growth factor receptor (EGFR), EGFR (gene 1956)
Put plainly: BSK_hDFCGF_EGFR: BioMAP Diversity Plus: hDFCGF Assay for Epidermal growth factor receptor (EGFR) Biomarker Activity (AID 2283057). The following applies: primary human foreskin fibroblasts; actives raise or lower the signal. In outline:
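Primary human foreskin fibroblasts (hDFCGF system), sampled 24 h after dosing; EGFR quantified by ELISA. Bidirectional fit relative to DMSO baseline; SRB total-protein staining in parallel cultures for cytotoxicity.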

Assay [9] in a line: BSK_hDFCGF_Proliferation: Cell Proliferation Assessment in the BioMAP Diversity Plus: hDFCGF Assay (AID 2283059).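 Note: curves fitted for both rise and fall of signal versus DMSO baseline.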 Conditions: primary human foreskin fibroblasts. The procedure, abridged: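 Sub-confluent human foreskin fibroblast cultures receive test chemical […]. Relative cell number is quantified by sulforhodamine B staining (0.1%, after 10% TCA fixation) at 560 nm, with bidirectional fitting referenced to DMSO.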

Read-out in assay [10]: Macrophage colony-stimulating factor (MCSF), CSF1 (gene 1435)
Put plainly: BSK_hDFCGF_MCSF: BioMAP Diversity Plus: hDFCGF Assay for Macrophage colony-stimulating factor (MCSF) Biomarker Activity (AID 2283060). The following applies: primary human foreskin fibroblasts; actives raise or lower the signal. In outline: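 M-CSF levels read by ELISA at 24 h post-dosing in human skin fibroblasts. Parallel cultures stained with SRB assessed cytotoxicity at the same time point; response fitted in both directions against the DMSO baseline.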

Assay [11] can be described thus: BSK_hDFCGF_SRB: Viability Assessment in the BioMAP Diversity Plus: hDFCGF Assay (AID 2283061).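 Note: cells exposed to compound for 24 h before the read.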 The following applies: primary human foreskin fibroblasts. In outline:
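Viability was read as total protein: after 10% TCA fixation, wells were stained with 0.1% sulforhodamine B and read at 560 nm. Primary human foreskin fibroblasts were dosed for 24 h, with bidirectional fitting versus DMSO.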

Read-out in assay [12]: TIMP metallopeptidase inhibitor 1 (TIMP1), TIMP1 (gene 7076)
Put plainly: BSK_hDFCGF_TIMP1: BioMAP Diversity Plus: hDFCGF Assay for TIMP metallopeptidase inhibitor 1 (TIMP1) Biomarker Activity (AID 2283062). The following applies: primary human foreskin fibroblasts; actives raise or lower the signal. In outline:
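TIMP-1 measured by ELISA 24 h after chemical dosing of primary human skin fibroblasts, with gain or loss fitted relative to DMSO. Parallel SRB staining (560 nm) monitored overt cytotoxicity.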

Read-out in assay [13]: Matrix Metallopeptidase 1 (MMP1), MMP1 (gene 4312)
Briefly: BSK_hDFCGF_MMP1: BioMAP Diversity Plus: hDFCGF Assay for Matrix Metallopeptidase 1 (MMP1) Biomarker Activity (AID 2283064). The following applies: primary human foreskin fibroblasts; actives raise or lower the signal. In outline: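 hDFCGF primary fibroblasts (human foreskin); chemical added; 24 h; MMP1 by ELISA; bidirectional fit vs DMSO.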

Read-out in assay [14]: Vascular cell adhesion molecule 1 (VCAM1), VCAM1 (gene 7412)
Put plainly: BSK_hDFCGF_VCAM1: BioMAP Diversity Plus: hDFCGF Assay for Vascular cell adhesion molecule 1 (VCAM1) Biomarker Activity (AID 2283065).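 For AC50: VCAM-1 protein level quantified by ELISA after 24 h chemical exposure.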 The following applies: primary human foreskin fibroblasts; actives raise or lower the signal. In outline:
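ELISA readout of VCAM-1 on human dermal fibroblast primary cultures, 24 h after chemical exposure. Gain or loss of signal fitted in both directions against DMSO baseline.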

Read-out in assay [15]: Plasminogen activator inhibitor-1 (PAI1), SERPINE1 (gene 5054)
Put plainly: BSK_hDFCGF_PAI1: BioMAP Diversity Plus: hDFCGF Assay for Plasminogen activator inhibitor-1 (PAI1) Biomarker Activity (AID 2283066). The following applies: primary human foreskin fibroblasts; actives raise or lower the signal. The procedure, abridged: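 Human foreskin fibroblast primary cells, 24 h chemical exposure; PAI-1 measured by ELISA. Bidirectional fitting relative to DMSO; parallel cultures stained with SRB for total protein to flag overt cytotoxicity.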

Read-out in assay [16]: Intercellular Adhesion Molecule 1 (ICAM1), ICAM1 (gene 3383)
Briefly: BSK_KF3CT_ICAM1: BioMAP Diversity Plus: KF3CT Assay for Intercellular Adhesion Molecule 1 (ICAM1) Biomarker Activity (AID 2283067). The following applies: primary human keratinocytes with fibroblasts; actives raise or lower the signal. In outline: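 Cell-surface ICAM-1 was measured by ELISA 24 h after dosing primary human skin keratinocytes co-cultured with fibroblasts. Parallel SRB staining tracked overt cytotoxicity. Gain or loss of signal was fitted relative to DMSO.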

Read-out in assay [17]: Interferon-gamma inducible Protein 10 (IP10), CXCL10 (gene 3627)
Briefly: BSK_KF3CT_IP10: BioMAP Diversity Plus: KF3CT Assay for Interferon-gamma inducible Protein 10 (IP10) Biomarker Activity (AID 2283068). Conditions: primary human keratinocytes with fibroblasts; actives raise or lower the signal. In outline:
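ELISA read-out of IP-10 after 24 h chemical dosing of human skin primary co-culture (keratinocytes, foreskin fibroblasts). Gain or loss of signal relative to DMSO, bidirectional curve fit.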

A short description of assay [18]: BSK_KF3CT_SRB: Viability Assessment in the BioMAP Diversity Plus: KF3CT Assay (AID 2283069).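 Note: total protein by sulforhodamine B staining as a cytotoxicity measure; read 24 h after compound addition.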 Conditions: primary human keratinocytes with fibroblasts. The procedure, abridged:
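Keratinocytes co-cultured with foreskin fibroblasts (human primary); chemical added, 24 h; fix 10% TCA, stain 0.1% SRB, A560. Bidirectional fit vs DMSO.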

Read-out in assay [19]: Interleukin-8 (IL8), CXCL8 (gene 3576)
Briefly: BSK_hDFCGF_IL8: BioMAP Diversity Plus: hDFCGF Assay for Interleukin-8 (IL8) Biomarker Activity (AID 2283058). The following applies: primary human foreskin fibroblasts; actives raise or lower the signal. In outline:
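IL-8 levels read by ELISA at 24 hours after dosing human skin fibroblast cultures. Parallel SRB staining assessed overt cytotoxicity, and gain or loss of signal was fitted against DMSO control.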

Read-out in assay [20]: Monokine induced gamma interferon (MIG), CXCL9 (gene 4283)
Put plainly: BSK_hDFCGF_MIG: BioMAP Diversity Plus: hDFCGF Assay for Monokine induced gamma interferon (MIG) Biomarker Activity (AID 2283063). Conditions: primary human foreskin fibroblasts; actives raise or lower the signal. In outline:
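Human primary foreskin fibroblasts in the hDFCGF system, exposed to test chemical for 24 h; MIG measured by ELISA. Bidirectional curve fitting against DMSO negative control as activity baseline.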

For `c1ccc(Nc2cccc3ccccc23)cc1`, the AC50 in assay [1] is 31.3 µM (active); in [2], 10.1 µM (active) and 7.36 µM (active); in assay [3], 2.1 µM (active); in assay [4], 30.3 µM (active) and 34.6 µM (active); in [5], 10.5 µM (active); in assay [6] it was 7.35 µM (active). Also, the AC50 in assay [7] was 17.3 µM (active) and 13.9 µM (active); in [8], 32.5 µM (active); in [9], 9.99 µM (active) and 12.2 µM (active); in assay [10], 20 µM (active) and 14.5 µM (active); in assay [11] it was 32.7 µM (active) and 33.1 µM (active); in [12], 29.6 µM (active) and 28.8 µM (active). Also, the AC50 in assay [13] was 30.7 µM (active) and 30 µM (active); in assay [14] it was 21.2 µM (active) and 20 µM (active); in assay [15], 13.1 µM (active) and 12.3 µM (active); in assay [16], 30.7 µM (active) and 37.7 µM (active); in [17], 34.2 µM (active) and 35.7 µM (active); in assay [18] it was 31.8 µM (active) and 34.8 µM (active). Also, the result in assay [1], in assay [3], in assay [5], in assay [6] and in [8] was inactive.

For `C=CC(=O)OCCCCCCOC(=O)C=C`, the AC50 in assay [1] is 20 µM (active); in assay [3], 1.43 µM (active); in assay [4], 2.12 µM (active); in assay [5] it was 29.4 µM (active); in assay [6], 10.8 µM (active); in [7], 7.72 µM (active). The AC50 in assay [19] was 20 µM (active); in assay [9] it was 1.72 µM (active); in [10], 5.72 µM (active); in [11] it was 5.41 µM (active); in [12] it was 9.84 µM (active); in [20], 3.3 µM (active). Moreover, the AC50 in assay [13] is 12.8 µM (active); in assay [14], 0.881 µM (active); in [15], 11.5 µM (active); in assay [17], 26.6 µM (active); in assay [18] it was 20 µM (active). In addition, the outcome in assay [2] and in assay [8] was inactive.

As for `CC/C=C\C/C=C\C/C=C\CCCCCCCC(=O)OC`, the AC50 in assay [1] is 15.2 µM (active); in [2] it was 36.2 µM (active); in assay [3], 13.9 µM (active); in [4], 10.7 µM (active); in assay [5], 29.7 µM (active); in assay [6] it was 14.8 µM (active). For the same compound, the AC50 in [7] was 5.53 µM (active); in assay [19], 20 µM (active); in [9], 1.68 µM (active); in [10], 8.71 µM (active); in assay [11], 6.53 µM (active); in [12] it was 10.7 µM (active). In addition, the concentration at half-maximal activity (AC50) is 12.3 µM (active) in [13]; 8.22 µM (active) in [14]; 6.64 µM (active) in assay [15]; 12.3 µM (active) in assay [16]; 20 µM (active) in [17]; 20 µM (active) in [18]. Besides, the result in [8] was inactive.

With `CCCCCCCO`, the result in [1], in assay [2], in [3], in [4], in assay [5] and in assay [6] was inactive. The result in assay [7], in assay [8], in assay [19], in assay [9], in assay [10] and in assay [11] was inactive. The outcome in assay [12], in assay [13], in assay [14], in assay [15], in [16] and in assay [17] was inactive. Further, in [18], the outcome was inactive.

For the compound `C[N+](C)(C)CCCNS(=O)(=O)C(F)(F)C(F)(F)C(F)(F)C(F)(F)C(F)(F)C(F)(F)C(F)(F)C(F)(F)F`, the outcome in assay [1], in assay [2], in assay [3], in assay [5], in assay [6] and in assay [8] was inactive. In addition, the result in assay [12], in assay [20] and in assay [13] was inactive. Further, the AC50 is 30 µM (active) in assay [2]; 48.5 µM (active) and 48.9 µM (active) in assay [4]; 11.4 µM (active) and 5.3 µM (active) in [7]; 1.44 µM (active) and 220 nM (active) in assay [9]; 46.1 µM (active) and 48.7 µM (active) in assay [10]; 55.3 µM (active) and 47.5 µM (active) in assay [11]. Also, the concentration at half-maximal activity (AC50) in assay [14] is 38.9 µM (active) and 50.2 µM (active); in assay [15] it was 47.8 µM (active) and 53.5 µM (active); in assay [17] it was 42.7 µM (active) and 46.7 µM (active); in [18], 49.8 µM (active) and 51.4 µM (active).

`CC=C(C)C(C)=O`: the result in assay [1], in [3], in [4], in assay [5], in [6] and in assay [8] was inactive. In addition, the outcome in [10], in assay [11], in [12], in [20], in assay [13] and in assay [15] was inactive. For the same compound, the result in assay [16], in [17] and in [18] was inactive. Moreover, the half-maximal activity concentration (AC50) was 3.97 µM (active) in assay [2], 3.97 µM (active) in [7], 20 µM (active) in assay [9] and 6.7 µM (active) in [14].

What is called AC50 is the concentration at which the activity in the assay is half-maximal.
